# Assay results from PubChem BioAssay AID1794808 (University of Kansas High Throughput Screening Laboratory, 2022).
# Among all 210,000 compounds or so, about 520 (0.25%) were called active. Rule as the data show it: active = inhibition above about 50%; inactive = the rest. Many of the other results were omitted from the sample, so actives are more common in it than they were.
# System: Plasmodium falciparum apicoplast DNA polymerase (apPOL)
# Assay: Pf-apPOL inhibitors, biochemical, fluorescence (AID 1794808)
# Details: Recombinant Pf-apPOL, molecular beacon fluorescence, 1.5 h; at 10 µM; hits give high values
row,Compound,inhibition
1,COc1ccc(CCNC(=O)C2c3ccccc3C(=O)N2Cc2ccc(C)cc2)cc1OC (stereo unspecified),-9.1% (inactive)
2,C=CCNC(=O)CCSc1ccc(Cl)cc1,0.6% (inactive)
3,N#CC(C#N)=C1SCN(c2cccc(Cl)c2)CS1,66.2% (active)
4,CCCNc1cc(N2CCC(CCC(=O)NC(C)C)CC2)ncn1,-1.9% (inactive)
5,CCCNc1cc(N2CCCC(CCC(=O)Nc3ccc4c(c3)OCCO4)C2)ncn1 (stereo unspecified),-2.1% (inactive)
6,NC(=O)c1cc2cc(Br)ccc2oc1=Nc1ccc(F)cc1,5.9% (inactive)
7,Cc1cccc(CN2CCCn3nc(C(=O)Nc4ccccc4C)cc3C2=O)c1,-2.2% (inactive)
8,CC(=O)Nc1ccc(-c2ccc(NC(C)=O)c(Cl)c2)cc1Cl,6.6% (inactive)
9,C(=Nc1ccccc1-n1cccc1)c1cnc(-c2ccccc2)[nH]1,-2.2% (inactive)
10,CCCCC(NC(C)=O)C(=O)O (stereo unspecified),4.1% (inactive)
11,CC(C)(C)C(O)CCNC(=O)C(=O)NCc1ccccc1 (stereo unspecified),-5.8% (inactive)
12,Cc1cc(C)c(S(=O)(=O)N2CCC(c3noc(-c4ccc(F)cc4)n3)CC2)c(C)c1,-5.5% (inactive)
13,Cc1nc2c(ccc3nc(NC(=O)NCc4cccs4)sc32)s1,-4.8% (inactive)
14,COc1ccc(CNC(=O)c2cncc(OC)c2)cc1,0.2% (inactive)
15,Cc1ccc(F)c(NC(=O)CCc2ccccc2)c1,-10.7% (inactive)
16,CCN(CC)C(=O)C1CCCN(Cc2ccccc2OC)C1 (stereo unspecified),-2.5% (inactive)
17,CCc1ccc(OCC(=O)Nc2cc(OC)c(Cl)cc2OC)cc1,-9.2% (inactive)
18,COc1cccc(-c2n[nH]c(C)c2NC(=O)C(C)C)c1,-6.9% (inactive)
19,CCN1CCCC1CNC(=O)c1cn(C)c(=O)c2cc(OC)c(OC)cc12 (stereo unspecified),4.5% (inactive)
20,CC(C)(C)c1ccc(CC(=O)c2ccc(O)cc2O)cc1,-3.9% (inactive)
21,COc1ccc(NC(=O)CSc2nc3c(cnn3-c3ccc(C)cc3)c(=O)[nH]2)c(OC)c1,3.2% (inactive)

row,Compound,inhibition
1,COC(=O)Nc1nc(CC(=O)NCc2ccco2)cs1,-1.8% (inactive)
2,O=c1c(O)c(Br)ccc2c(Br)c(O)c(O)c(O)c12,99.5% (active)
3,CC1(C(=O)O)NC(c2cc(Cl)ccc2O)C2C(=O)N(c3ccc(Cl)cc3)C(=O)C21 (stereo unspecified),-9.1% (inactive)
4,O=C(CCCn1cccc1)Nc1nc(-c2ccco2)cs1,0.6% (inactive)
5,Cc1cc(NC(=O)N2CC3CCCN3c3ccccc32)ccc1Br (stereo unspecified),0.1% (inactive)
6,CC(C)(C)C(=O)Oc1ccc(C=Cc2ccccn2)cc1,-22% (inactive)
7,CC(C)N1CCN(C(=O)c2csc(N3CCN(c4ccccc4)CC3)n2)CC1,-6.1% (inactive)
8,COc1cc(NC(=O)c2cccc([N+](=O)[O-])c2)c(OC)cc1NC(=O)c1ccccc1,-2.7% (inactive)
9,O=C(c1ccncc1)N1CCCC(c2nc(-c3ccc(F)cc3)n[nH]2)C1 (stereo unspecified),10% (inactive)
10,O=[N+]([O-])c1ccc(C2SCCN2S(=O)(=O)c2ccccc2)cc1 (stereo unspecified),-2.9% (inactive)
11,COc1cc(OC)c(N2C(=O)NC3CC2(C)Oc2ccccc23)cc1Cl (stereo unspecified),-6.1% (inactive)
12,COC(=O)c1ccccc1OC1OC(CO)C(O)C(O)C1NC(C)=O (stereo unspecified),1.3% (inactive)
13,Cc1ccc(-n2cc(C(=O)Nc3ccc4c(c3)OCCO4)c3ccccc3c2=O)cc1C,-2.6% (inactive)
14,COc1ccc(C(O)=C2C(=O)C(=O)N(CCN3CCOCC3)C2c2ccccc2F)cc1OC (stereo unspecified),-2.5% (inactive)
15,CCn1c(C2CCN(S(=O)(=O)c3cc(OC)ccc3OC)C2)nc2cccnc21 (stereo unspecified),-5.5% (inactive)
16,CCCCOc1ccc(S(=O)(=O)N2CCSC2c2ccccc2)cc1 (stereo unspecified),-1.1% (inactive)
17,O=C(c1cc(F)cc(F)c1)N1CCC(c2cnn(-c3cccc(F)c3)c2)CC1,-5.6% (inactive)
18,Cc1cc(Cl)ccc1NC(=O)CCc1ccccc1,52.8% (active)
19,O=C(Nc1ccc(F)c(Cl)c1)c1noc2c1CCCCC2,-2.8% (inactive)
20,O=C(Cn1nnc2ccccc21)NCCSCc1ccco1,9.1% (inactive)
21,COc1ccc(NCN2C(=O)c3cc(Cl)c(Cl)cc3C2=O)cc1,7.8% (inactive)

row,Compound,inhibition
1,Cc1cc(C)cc(-c2nc(-c3ccc4c(c3)oc(=O)n4C)no2)c1,0.7% (inactive)
2,COc1ccccc1OCCNC(=O)CSc1ccc(C(F)(F)F)cc1[N+](=O)[O-],-0.4% (inactive)
3,O=C(CSc1ccc(C(F)(F)F)cc1[N+](=O)[O-])NCCOc1ccccc1,57.6% (active)
4,CCN(Cc1cc(-c2ccc(C)cc2C)on1)C(=O)c1cccs1,3.3% (inactive)
5,Cc1ccc(CC(=O)NC2CCN(c3cc(C)cc(C)c3)C2=O)cc1 (stereo unspecified),-5.7% (inactive)
6,CCCOc1ccc(S(=O)(=O)NCC2CCN(S(=O)(=O)C3CC3)CC2)cc1C,-5.5% (inactive)
7,Cc1nc(C(C)C)nc2c1CCC(=O)N2CCCN1CCOCC1,4% (inactive)
8,Cc1ccccc1-n1nc2c(c1NC(=O)c1c(F)cccc1Cl)CS(=O)(=O)C2,-3.3% (inactive)
9,O=C(CSc1nnc(SCC(=O)NCCSCc2ccco2)s1)NCCSCc1ccco1,91.9% (active)
10,O=C(c1ccoc1)N1CCCCC1CCN1CCOCC1 (stereo unspecified),-2% (inactive)
11,CCN(CC)S(=O)(=O)c1ccc(C(=O)Nc2c3c(nn2-c2ccc(C)cc2)CSC3)cc1,3.5% (inactive)
12,COc1ccc(C(C)=C2SC(=S)N(CCC(=O)O)C2=O)cc1,3.2% (inactive)
13,CCc1c(C)c2ccc(OCC(C)C)cc2oc1=O,-2.3% (inactive)
14,Cc1cccc(N2CCN(C(=O)c3ccc(F)cc3)C(C)C2=O)c1 (stereo unspecified),0.4% (inactive)
15,COC(=O)c1cc(Nc2cc(F)ccc2F)c2ccccc2n1,-1.7% (inactive)
16,CCOc1nn(-c2nc(-c3ccccc3)cc(C(F)(F)F)n2)cc1[N+](=O)[O-],1.6% (inactive)
17,COc1ccc(CC2(C)OC(c3ccc(C(C)(C)C)cc3)=NN2C(C)=O)cc1 (stereo unspecified),5.3% (inactive)
18,COc1ccc(CCNC(=O)CSc2ccc(-n3cccn3)nn2)cc1OC,-3.3% (inactive)
19,O=C1CC2(CCN(C(=O)C=Cc3ccccc3)CC2)Oc2ccccc21,-17.9% (inactive)
